This is an account of results in PubChem BioAssay (NCI).

A short description of test [1]: NCI Yeast Anticancer Drug Screen. Data for the rad50 strain (AID 155).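 Also: 0% = growth of vehicle-only cultures of the same strain.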 The settings on record: S. cerevisiae rad50 strain growth inhibition; at 50.0 µM; active compounds read high. Summed up:
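Vehicle-treated cultures provide the reference for the growth inhibition reported for compound-exposed, repair-deficient yeast.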

A short description of test [2]: NCI Yeast Anticancer Drug Screen. Data for the mec2-1 strain (AID 157). The following applies: S. cerevisiae mec2-1 strain, at 50.0 µM, active compounds read high. A digest of the protocol:
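Using mec2-1 yeast: add compound, measure growth, express inhibition versus vehicle-treated cultures.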

The nature of test [3]: NCI Yeast Anticancer Drug Screen. Data for the sgs1 mgt1 strain (AID 161).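 Also: 0% = growth of cultures given vehicle only.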 The settings on record: S. cerevisiae sgs1 mgt1 strain, at 50.0 µM, active compounds read high. A digest of the protocol: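 Growth of a repair-deficient yeast mutant was monitored after compound treatment and expressed as inhibition relative to vehicle-treated cultures.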
A short description of test [4]: NCI Yeast Anticancer Drug Screen. Data for the cln2 rad14 strain (AID 165).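 Also: 0% = growth equal to vehicle treated cultures.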 The following applies: S. cerevisiae cln2 rad14 strain, at 50.0 µM, active compounds read high. A digest of the protocol: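 Yeast strain cln2 rad14, bearing defects in cell cycle control and DNA repair, serves as the test system; values reflect growth inhibition compared with vehicle.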
Test [5] is described as follows: NCI Yeast Anticancer Drug Screen. Data for the bub3 strain (AID 167). The settings on record: S. cerevisiae bub3 mutant strain, at 50.0 µM, active compounds read high. A digest of the protocol: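 Mutant yeast screening strain plus compound; vehicle-treated cultures serve as the 0% inhibition reference.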
A short description of test [6]: NCI Yeast Anticancer Drug Screen. Data for the mlh1 rad18 strain (AID 175). The settings on record: S. cerevisiae mlh1 rad18 strain growth inhibition; at 50.0 µM; active compounds read high. Summed up:
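Steps: expose repair-defective yeast to compound; measure growth; express inhibition against vehicle-treated controls.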

Compounds without any hit were thinned out: in the full panel of roughly 79,000, 15% have a hit. Unmarked numbers belong to inactive results. Calls of active or inactive are those of the source. Rule as the data show it: active = growth inhibition above about 70%; inactive = the rest.

As for `O=P1(O)c2ccccc2CSCc2ccccc21`, the growth inhibition in test [1] was 24.4%; in test [2], -7.35%; in test [3], -11.8%; in test [4], -2.8%; in test [5], -2.65%; in test [6], -31.8%.

In the case of `O=C(CCc1ccc(O)c(O)c1)NCCc1cc(O)cc(O)c1`, the growth inhibition in test [1] was 23.1%; in test [2] it was -23.9%; in test [3], -26.8%; in test [4], -4.95%; in test [5] it was -42.5%; in test [6] it was -52.5%.

For the compound `O=C(CCN1CCCC1)c1ccccc1`, the growth inhibition was -25.1% in test [1]; -15.1% in test [2]; -11.4% in test [3]; 5.45% in test [4]; -10.6% in test [5]; -11.1% in test [6].

Regarding `Cc1ccc2ccccc2c1CC(=O)O`, the growth inhibition is 28.8% in test [1]; 36.6% in test [2]; 31.5% in test [3]; 31.7% in test [4]; 38.8% in test [5]; 39.2% in test [6].

On to `CC1(C)C2CCC(CCOC(=O)COc3ccc(Cl)cc3)C1C2` (stereo not given), for which the growth inhibition in test [1] is -9.45%; in test [2], 5.5%; in test [3] it was 12.1%; in test [4], -44.2%; in test [5], 3.15%; in test [6], 12.6%.

`CSc1nccc(=O)n1C`: the growth inhibition was 9.6% in test [1]; -14.8% in test [2]; -9.8% in test [3]; -52.6% in test [4]; -21.6% in test [5]; -2.15% in test [6].

With `C/C(Cc1cccc2ccccc12)=N/NC(N)=O`, the growth inhibition is 2.35% in test [1]; -27.8% in test [2]; -19.1% in test [3]; -8% in test [4]; -12.1% in test [5]; -8.45% in test [6].

Turning to `CCN1C(=O)CCN(S(=O)(=O)c2ccc(-n3nc(C)cc3C)cc2)C1=S`, the growth inhibition is -5.55% in test [1]; -8.45% in test [2]; -9.15% in test [3]; -46.4% in test [4]; 1.7% in test [5]; -2.3% in test [6].

On to `CC(=O)OC/C=C(\C)CC(/C=C(C)/C=C/C1=C(C)CCCC1(C)C)S(=O)(=O)c1ccccc1` (stereo not given), for which the growth inhibition in test [1] is 35.5%; in test [2], 9.4%; in test [3] it was -6.15%; in test [4], 2.05%; in test [5], 0.2%; in test [6] it was -5.15%.

With `COc1cccc2c1C(=O)c1c(O)c3c(c(O)c1C2=O)CC(O)(C(O)CO)CC3OC1CC(N2CCSCC2)C(O)C(C)O1` (stereo not given), the growth inhibition was 87.7% (active) in test [1]; 87.5% (active) in test [2]; 88% (active) in test [3]; 84% (active) in test [4]; 85.8% (active) in test [5]; 90.3% (active) in test [6].

`CCCCCCCCCC/C=C/c1c(C)[nH]c2ccccc2c1=O`: the growth inhibition is -11.9% in test [1]; 8.7% in test [2]; -6.3% in test [3]; -6.5% in test [4]; -8.45% in test [5]; -11.1% in test [6].

Regarding `CC(COCc1ccccc1)NCc1ccccc1` (stereo not given), the growth inhibition in test [1] was -7.35%; in test [2], -27.6%; in test [3], 9.3%; in test [4], -9.15%; in test [5] it was -3.35%; in test [6], 13.2%.

Regarding `CC#CC(O)(C(=O)OC1CCCN(C)C1)C1=CC=CCC1` (stereo not given), the growth inhibition in test [1] is 11.7%; in test [2], 8.25%; in test [3], 13.2%; in test [4], 5%; in test [5], -1.75%; in test [6] it was 27.4%.

Take `O=C(/C=C(\O)c1ccc(Cl)cc1)C(=O)NN=C(c1ccccc1)c1ccccc1`: the growth inhibition is 39% in test [1]; 33.7% in test [2]; 3.1% in test [3]; 7.2% in test [4]; 14.5% in test [5]; 8.6% in test [6].

Consider `CCOC1CN(C(=O)ON)N1C(=O)ON` (stereo not given), for which the growth inhibition is 4.8% in test [1]; -12.6% in test [2]; -10.4% in test [3]; -33.2% in test [4]; -22.4% in test [5]; 4.85% in test [6].

On to `CCN1C2=NCCN2C(=O)c2ccccc21`, for which the growth inhibition in test [1] was -0.8%; in test [2], -11.2%; in test [3] it was 15.9%; in test [4], 15.1%; in test [5], 8.25%; in test [6] it was 13.4%.

`CC(=O)OC1COC(Cl)C(OC(C)=O)C1OC(C)=O` (stereo not given): the growth inhibition in test [1] was -4.95%; in test [2], -2.9%; in test [3], 0.1%; in test [4] it was 3.95%; in test [5], -8.95%; in test [6], 1.75%.

Regarding `CC1OC(c2ccccc2)OC1C` (stereo not given), the growth inhibition in test [1] is 18.6%; in test [2], -4.65%; in test [3] it was -6.9%; in test [4], -29.9%; in test [5], -18.9%; in test [6], 11.8%.

Consider `COc1ccc(OC)c2cc3c(cc12)C(=O)c1ccccc1C3=O`, for which the growth inhibition was 10.6% in test [1]; 70.2% (active) in test [2]; 25.2% in test [3]; 90.7% (active) in test [4]; 94.6% (active) in test [5]; 46.9% in test [6].

On to `C[C@H](N)C(O)/C=C/c1ccccc1` (stereo not given in full), for which the growth inhibition in test [1] is 5.1%; in test [2], -9.05%; in test [3], -0.7%; in test [4], -2.55%; in test [5] it was -0.3%; in test [6], -7.05%.
